In all, about 69,000 compounds went through this assay and about 8,600 (12%) showed an effect of 50% or more. This excerpt belongs to a sample that is enriched for strong results.
Test system: Plasmodium berghei
Test: Screen against P. berghei liver stage (PbLuc), transformed with Luciferase, at 10uM
Assay type: functional, HepG2
Settings: tested at 10 uM

| Structure (SMILES) | INHIBITION |
| --- | --- |
| Cc1ncsc1CN1C[C@@H]2COC[C@]2(C(=O)NC2CC(F)(F)C2)C1 | 32.1% |
| Cc1ccc(N2CC[C@@H]3[C@@H]2CCN3C(=O)Cc2ccsc2)nn1 | 55.7% |
| Cn1cc(C2CCCN2C(=O)c2cnc(-c3ccco3)s2)cn1 (stereo not drawn) | 23.6% |
| Cc1cccc(N2CC3(CCN(S(=O)(=O)C4CC4)C3)C2)n1 | 34.6% |
| CCn1cnnc1CNC(=O)c1ccc(Cl)cc1I | 44.1% |
| CCCn1[nH]c(CNc2ccccc2)nc1=O | 32.5% |
| COCC(=O)N1CCC2(CC1)NC(=O)c1ccccc12 | 46.7% |
| CC1(C)CN(Cc2ccncc2)CCS1(=O)=O | 21.9% |
| O=C1[C@H]2CN(S(=O)(=O)c3ccccc3)C[C@H]2CN1Cc1cccnc1 | -29% |
| O=S(=O)(NCC1(c2cccs2)CCCC1)c1cccnc1 | -43.5% |
| COc1cccc(Nc2nc(C3CCNCC3)c3ccccn23)c1 | 9.6% |
| COC(=O)CC(C1=Cc2ccccc2OC1)c1oc(C)cc(=O)c1O (stereo not drawn) | 11.6% |
| O=C(CO)N1CCc2onc(Cn3cccn3)c2C1 | 51.2% |
| Cc1cc(CN2CCN(CC(O)c3ccc(Cl)cc3)CC2)no1 (stereo not drawn) | 9.14% |
| CCn1ncc(CN2CCN(C(=O)Cn3cc(Br)c(C)n3)CC2)c1C | 34% |
| c1cncc(OCC2CN(Cc3nccs3)Cc3nccn3C2)c1 (stereo not drawn) | 8.52% |
| CCn1cnnc1CNC(=O)N1CCCCCC1 | -8.11% |
| O=C(c1ccccc1)N(CC1CC1)c1cccnc1 | 39.7% |
| O=C(NCCO)c1sc2ncccc2c1C1CN(C2CCCC2)CCO1 (stereo not drawn) | -10.4% |
| COCCc1noc(CN2CCC(c3ccccc3C(=O)O)C2)n1 (stereo not drawn) | 35.7% |
| CCN(Cc1ccccc1)C(=O)c1cc(C2CCCN2C)ccn1 (stereo not drawn) | -31% |
| Cc1cnc(N2CCc3c(c(COc4cncnc4)nn3C)C2)nc1 | 53.9% |
| Cc1ccc(N2CC[C@H]3OCC[C@@]3(C(=O)N(C)C)C2)nn1 | 24.3% |

| Structure (SMILES) | INHIBITION |
| --- | --- |
| Cc1cc(=O)n(CCNS(=O)(=O)c2cccc(C(F)(F)F)c2)cn1 | 68.5% |
| Cc1nnc(N2CCCC3(CN(Cc4nccs4)CCO3)C2)o1 (stereo not drawn) | 8.67% |
| Cc1sc2nc(C(F)(F)F)nc(N3CCN(S(C)(=O)=O)CC3)c2c1C | 55% |
| Cc1ccc(-c2cc(C(=O)O)sn2)cc1 | -21.9% |
| CN(CCS(=O)(=O)c1cc(Cl)ccc1Cl)CC(=O)Nc1cccc(F)c1 | 59.4% |
| CCn1ccc(-c2cc(NCCCOc3cccc(C)c3)nc(C)n2)n1 | 75.9% |
| CCn1cc(CN2CCCN(C(=O)c3sc(C)nc3C)CC2)cn1 | 7.08% |
| COCCN(Cc1cnn(C)c1)c1nc(C)nc2sccc12 | -39.2% |
| NC(=O)c1cccc(-c2cnc(C3CCCNC3)cn2)c1 (stereo not drawn) | 34.3% |
| CCOCCC(=O)Nc1cc(C(N)=O)ccc1N1CCCC(C)C1 (stereo not drawn) | 73% |
| Cc1noc(C)c1-c1n[nH]c2c1CN(S(=O)(=O)c1ccsc1)CC2 | 39.4% |
| Cc1ccc2cc(C(=O)N3CCC(O)(C(F)(F)F)CC3)ccc2n1 | 51.7% |
| CCN(CCn1cccn1)C(=O)CN1C(=O)OC[C@@H]1C(C)C | 64.5% |
| Cc1cs/c(=N\C(=O)c2c3c(nc4onc(C)c24)CCC3)[nH]1 | 24.1% |
| CN1C[C@H]2CC[C@@H](CC1=O)N2C(=O)c1ccc(-c2ccccc2)[nH]c1=O | -45% |
| CNc1cc(C)nc(C2CCN(CCO)CC2)n1 | -2.09% |
| CC(=O)N1CCC2(CCN(C(=O)c3ccc(C)c(C(F)(F)F)c3)CC2)C1 | 16.5% |
| Cc1ccc(CNCC2CCN(CC(O)c3ccccc3)CC2)o1 (stereo not drawn) | -23.8% |
| O=S(=O)(c1cccs1)N1CCCC2(COCCN(c3cccnc3)C2)C1 (stereo not drawn) | 82.3% |
| O=C(c1ccccc1)N1CCC2(CCCN2c2ncccn2)CC1 | -22.1% |
| Cc1ccc2c(c1)C(N(C)C)CC21CCN(CCO)CC1 (stereo not drawn) | -57.1% |
| Cc1ccc(C(=O)Nc2nc(C)no2)cc1 | 23.7% |
| COc1cc(NCc2c(C)noc2C)c(OC)cc1Cl | 28.7% |

| Structure (SMILES) | INHIBITION |
| --- | --- |
| Cc1cc(C)n(-c2cncc(NCCNC(=O)C(C)(C)C)n2)n1 | 34.9% |
| COCCN(Cc1cnn(C)c1)C(=O)C1CCN(C2CCCCC2)CC1 | 36.7% |
| CCO[C@@H]1CCN(C(=O)c2ccc[nH]2)[C@@H]1Cc1cccnc1 | 36.9% |
| Cc1ncsc1CN1CCN(C2CCOCC2)CC(C(N)=O)C1 (stereo not drawn) | 25.6% |
| Cc1c(C)n(Cc2ccncc2)c2nc3c(c(N)c12)CCCCC3 | 70.3% |
| COc1ccc(F)cc1C(=O)N(C)Cc1cc(C)on1 | 35.7% |
| Cc1oc(C(C)C)cc1C(=O)N1C[C@@H]2CC[C@H]1CN(c1ncccn1)C2 | -28.7% |
| CC(C#N)CSc1ccccc1NCC(=O)Nc1ccccc1 (stereo not drawn) | 26.5% |
| Clc1cc(CN2CCCC(Cn3cncn3)C2)c2ncccc2c1 (stereo not drawn) | 76.2% |
| COc1ccc(Br)c(NC(=O)NCc2ncnn2C)c1 | 13.8% |
| Cc1ccc(S(=O)(=O)Nc2cnn(C3CCOCC3)c2)cc1C | -52.5% |
| COCCNc1cc(C(=O)N2CCOCC2)nc(C)n1 | 8.24% |
| O=c1[nH]cc(N2CCOCC2)c(=O)[nH]1 | -56.8% |
| COc1ccc(C2CCCN2Cc2nc3c(cnn3C)c(=O)[nH]2)cc1 (stereo not drawn) | -5.25% |
| Cc1cnn(CC2CCCCN2C(=O)c2n[nH]c3ccccc23)c1 (stereo not drawn) | -43.5% |
| CC(C)=CCN1C[C@@H]2CC[C@H]1CN(C(=O)Cn1c(C)cc(C)nc1=O)C2 | -35% |
| Cc1cc(C)c(CNC(=O)N2CCCC2c2ccccn2)c(=O)[nH]1 (stereo not drawn) | -14.7% |
| Cc1ccc2c(n1)N(Cc1cccnc1)CCN(C(=O)C1CCC1)C2 | 32.4% |
| COc1coc(CN2CCCC(CCc3ccccc3F)C2)cc1=O (stereo not drawn) | 60.4% |
| CC(C)C(C)NC(=O)Nc1cccc(OCC#N)c1 (stereo not drawn) | -16% |
| Cn1cc([C@@H]2CN(S(=O)(=O)c3cccnc3)C[C@H]2N)c2ccncc21 | -30.435% |
| Cc1cc(CN(CC(N)=O)CC(C)C)no1 | 7.39% |
